According to PubChem BioAssay AID2061317 (National Center for Advancing Translational Sciences (NCATS), 2025):
Results filed as inconclusive are left out. Activity calls are given as the source filed them. The call rests on the fitted dose curve; in most records, active means well fitted inhibition curve with a large enough effect; inconclusive means small, poorly fitted or top-dose-only effect; inactive means flat fitted curve, though single readings scatter. Non-standard residues stand in square brackets, D forms with d. Residues, ends and D or L forms follow the SMILES beside them. Dolaproine = CO[C@@H]([C@@H]1CCCN1)[C@@H](C)C(=O)O; Dil = CC[C@H](C)[C@H](NC)[C@@H](CC(=O)O)OC; NMeV = CN[C@H](C(=O)O)C(C)C

Assay: Identification of antibody-drug conjugate (ADC) payloads which are substrates of ATP-binding cassette drug efflux transporters: ABCB1-HEK293-MDR-19 cell line with tariquidar
Conditions: HEK293 ABCB1 (MDR-19) + tariquidar, CellTiter-Glo viability, 48 h
Text: Antibody-drug conjugates (ADCs) feature an antibody recognizing a specific protein joined to a potent toxic payload. Numerous antibody-drug conjugates have received FDA approval; however, clinical resistance arises. Resistance mechanisms include decreased expression or mutation of the antibody target, impaired payload release, or increased expression of ATP-binding cassette (ABC) efflux transporters associated with multidrug resistance. We therefore sought to characterize the interaction of ABC multidrug transporters with ADC payloads. We performed a high-throughput screen with 27 common ADC payloads using cells lines expressing ABC transporters P-glycoprotein (P-gp, encoded by ABCB1) or ABCG2 (encoded by ABCG2). Confirmatory assays were also performed using cells transfected to express P-gp, ABCG2, or MRP1 (encoded by ABCC1). Several commonly used ADC payloads were substrates of P-gp, including calicheamicin gamma1, monomethyl auristatin E, DM1, and DM4. All the pyrrolobenzodiazepines tested - SJG136, SGD-1882, SG2057, and SG3199 - were substrates of P-gp, ABCG2, and MRP1. […] These findings highlight the risk of transporter-mediated resistance with certain ADC payloads and underscore the importance of selecting payloads that evade ABC transporter recognition in future ADC development.
HEK-293 cells were transfected with empty vector (pcDNA) or vector containing the human ABCB1 (MDR-19), ABCG2 (R-5), or ABCC1 gene (MRP1) and were maintained in EMEM with 2 mg/mL G418 added to maintain transporter expression. The HeLa derivative KB-3-1 and the P-gp overexpressing KB-8-5-11 subline were maintained in DMEM; KB-8-5-11 additionally received 100 ng/mL colchicine. H460 parental cells were obtained from the Division of Cancer Treatment and Diagnosis Tumor Repository, National Cancer Institute at Frederick, MD and were cultured in RPMI. The ABCG2 expressing subline H460 MX20 was generated by selecting H460 cells in 20 nM mitoxantrone. Media in all cases was supplemented with 10% FBS and 1% penicillin-streptomycin. We explored 27 common ADC payloads, in two orthogonal, paired cell line sets-a drug selected and transfected set for each transporter--to identify substrates of the ABC transporters P-gp and ABCG2. Compounds were sourced from Levena Biopharma (San Diego, CA), Selleck Chem (Houston, TX), ChemieTek (Indianapolis, IN), or Microsource Discovery Systems (Gaylordsville, CT). Screening was performed as previously described. Briefly, cells were plated at a density of 500 cells/well in 1536 well plates with compounds added using a 1536-head pin tool (Kalypsys, San Diego CA). Cells were incubated with cytotoxic drugs and processed with CellTiter Glo reagent (Promega, Madison, WI) to determine viability after 48 hours. P-gp substrates were identified by comparing compound activity between paired sets of low-expressing (sensitive) and over-expressing (resistant) cell lines.

Row | Structure (SMILES) | Potency
1 | COc1cccc2c1C(=O)c1c(O)c3c(c(O)c1C2=O)C[C@@](O)(C(=O)CO)C[C@@H]3O[C@H]1C[C@H]2[C@H](O[C@@H]3[C@@H](OC)OCCN32)[C@H](C)O1 | 0.0265 nM (active)
2 | Cc1nc(Nc2ncc(C(=O)Nc3c(C)cccc3Cl)s2)cc(N2CCN(CCO)CC2)n1 | 13300 nM (active)
3 | CCN(C(C)=O)[C@H]1CO[C@@H](O[C@H]2[C@H](O[C@H]3C#C/C=C\C#C[C@]4(O)CC(=O)C(NC(=O)OC)=C3/C4=C\CSSSC)O[C@H](C)[C@@H](NO[C@H]3C[C@H](O)[C@H](SC(=O)c4c(C)c(I)c(O[C@@H]5O[C@@H](C)[C@H](O)[C@@H](OC)[C@H]5O)c(OC)c4OC)[C@@H](C)O3)[C@@H]2O)C[C@@H]1OC | 1.2 nM (active)
4 | CCN[C@H]1CO[C@@H](O[C@H]2[C@H](O[C@H]3C#C/C=C\C#C[C@]4(O)CC(=O)C(NC(=O)OC)=C3/C4=C\CSSSC)O[C@H](C)[C@@H](NO[C@H]3C[C@H](O)[C@H](SC(=O)c4c(C)c(I)c(O[C@@H]5O[C@@H](C)[C@H](O)[C@@H](OC)[C@H]5O)c(OC)c4OC)[C@@H](C)O3)[C@@H]2O)C[C@@H]1OC | 0.1 nM (active)
5 | CC(C)(C)OC(=O)Nc1ccc2[nH]c(C(=O)N3C[C@@H](CCl)c4c3cc(O)c3ccccc43)cc2c1 | 11.8 nM (active)
6 | COC(=O)c1cc2c3c(cc(O)c2[nH]1)N(C(=O)c1cc2cc(OC)c(OC)c(OC)c2[nH]1)CC3CCl (stereo unspecified) | 0.7 nM (active)
7 | COc1cccc2c1C(=O)c1c(O)c3c(c(O)c1C2=O)C[C@@](O)(C(=O)CO)C[C@@H]3O[C@H]1C[C@H](N)[C@H](O)[C@H](C)O1 | 33.4 nM (active)
8 | CN(C)CCOc1ccc2[nH]c(C(=O)N3C[C@@H](CCl)c4c3cc(O)c3ccccc43)cc2c1 | 0.5 nM (active)
9 | CCc1c2c(nc3ccc(O)cc13)-c1cc3c(c(=O)n1C2)COC(=O)[C@]3(O)CC | 4.2 nM (active)
10 | COc1cc2cc(c1Cl)N(C)C(=O)C[C@H](O)[C@]1(C)O[C@H]1[C@H](C)C1C[C@@](O)(NC(=O)O1)[C@H](OC)/C=C/C=C(\C)C2 | 2650 nM (active)
11 | CC[C@H](C)[C@@H]([C@@H](CC(=O)N1CCC[C@H]1[C@H](OC)[C@@H](C)C(=O)N[C@@H](Cc1ccccc1)C(=O)O)OC)N(C)C(=O)[C@@H](NC(=O)[C@@H](NC)C(C)C)C(C)C (H-[NMeV]V[Dil][Dolaproine]F-OH) | 529 nM (active)
